This is a sample that favours compounds with a hit; in the whole collection about 19% have one here.
DT40 TDP1 CPT: DT40-hTDP1 cell growth loss with CPT | chicken DT40 Tdp1-/-;hTDP1 cells + 20 nM CPT, ATP luminescence, 48 h | actives 12% (n = 420,000) | AID 686979 | Potency, µM (titrated, usually from 46.2 µM), actives largely listed as inhibitors; note: nearly all actives have a fitted effect of over 55% in size
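Chicken DT40 Tdp1-/- cells stably complemented with human TDP1 were seeded at 400 cells/well in medium containing 20 nM camptothecin, exposed to pin-transferred compounds, and grown at 37 °C for at least 48 hr. Viability was read as ATP luminescence.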
TDP1 cell noCPT: qHTS for Inhibitors of human tyrosyl-DNA phosphodiesterase 1 (TDP1): qHTS in cells in absence of CPT. Potency, µM (titrated, usually from 46.2 µM), hits mostly inhibitors. actives 15% (n = 420,000). DT40 Tdp1-/- hTDP1 cells, no CPT, ATP luminescence, 48 h. AID 686978, 2013; note: nearly all actives have a fitted effect of over 55% in size
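Cells were dispensed at 400 per well, compounds added by pin tool, plates incubated ≥48 hr at 37 °C, then CellTiter-Glo added for 30 min at room temperature before luminescence reading. Line: DT40 Tdp1-/- complemented with hTDP1; camptothecin omitted.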
IL1B secr inh: inflammasome signaling inhibition, IL-1 beta readout; actives 4.7% (n = 360,000); activity change, % at 57.5 µM; THP-1 LPS/ATP IL-1B secretion, AlphaLISA, 16 h; hits give low values; in the data active = activity change below about -50%; inconclusive = mostly about -30% to -49%
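THP-1 cells pretreated 1 hr with compounds (up to 57.5 uM final), then stimulated with LPS (250 ng/mL final) plus ATP (1.25 mM final); secreted IL-1B measured by AlphaLISA after 16 hr, decreased signal indicating inhibition.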
TDP1 inh: TDP1 (human) enzyme inhibition; actives 0.28% (n = 350,000); recombinant TDP1, AlphaScreen DNA substrate cleavage; Potency, µM (series often up to 130 µM), most hits filed as inhibitors; Q9NUW8; AID 485290; note: nearly all actives have a fitted effect of over 40% in size
Target sequence (Q9NUW8 whole entry, looked up): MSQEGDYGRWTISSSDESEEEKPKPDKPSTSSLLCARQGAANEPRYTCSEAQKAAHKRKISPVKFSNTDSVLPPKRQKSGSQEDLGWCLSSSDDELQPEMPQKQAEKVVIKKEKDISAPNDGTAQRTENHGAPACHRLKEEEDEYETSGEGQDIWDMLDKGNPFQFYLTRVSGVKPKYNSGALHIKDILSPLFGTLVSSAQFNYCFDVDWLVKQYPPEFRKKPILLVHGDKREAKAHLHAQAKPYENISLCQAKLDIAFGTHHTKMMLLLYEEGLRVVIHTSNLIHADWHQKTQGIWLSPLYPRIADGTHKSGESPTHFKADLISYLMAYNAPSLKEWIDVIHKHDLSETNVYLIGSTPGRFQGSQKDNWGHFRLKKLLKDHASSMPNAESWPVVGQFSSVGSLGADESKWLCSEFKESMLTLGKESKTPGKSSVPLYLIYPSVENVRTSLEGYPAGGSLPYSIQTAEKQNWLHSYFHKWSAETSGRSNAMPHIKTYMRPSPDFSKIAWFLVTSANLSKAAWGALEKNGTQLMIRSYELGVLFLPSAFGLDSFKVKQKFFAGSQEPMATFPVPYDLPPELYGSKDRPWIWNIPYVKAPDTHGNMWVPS
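AlphaScreen read-out: signal falls as enzyme removes the 3' tyrosine-FITC from a 5'-biotinylated DNA oligo (15 nM, 5 min, RT). Enzyme was E. coli-made recombinant Tdp1 at 1 nM, exposed to compound for 15 min beforehand; beads 10 ug/ml, 10 min.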
HepG2 tox: counter-screen for TGF-b inhibitors: cytotoxicity in HepG2 cells; actives 0.76% (n = 410,000); Potency, µM (titrated, usually from 46.1 µM), usual class: cytotoxic; HepG2 CAGA-GFP viability, ATP luminescence, 18 h
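HepG2 CAGA-GFP cells (1000/well, DMEM with 1% FBS) received compound, then TGF-beta at 500 pg/mL final, and were incubated 18 hours at 37 degrees C. Viability was read by CellTiter-Glo luminescence. Media-only wells were set as complete cell-killing and DMSO as no toxicity.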
TGFb SMAD3 inh: blocks TGF-b signaling | AID 588855 | actives 1.2% (n = 410,000) | Potency, µM (doses to about 46.1 µM), most hits filed as inhibitors | HepG2 CAGA-GFP TGF-b/SMAD3 reporter, GFP fluorescence, 18 h; TGF-beta stimulated, 500 pg/mL final; note: nearly all actives have a fitted effect of over 65% in size
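Smad-responsive CAGA-GFP expression was quantified in HEPG2 cells exposed to compounds and 500 pg/mL final TGF-beta for 18 h at 37 degrees C; unstimulated wells defined full inhibition.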
Hits are given with their value; . = inactive; ? = inconclusive; / = not tested or not shown. Unless noted, calls come from the whole dose curve; as a rule, active = well fitted curve in the direction sought with a large enough effect; inconclusive = small, poorly fitted or top-dose-only effect, or another doubt; inactive = no such curve, though single readings can be large; an effect the other way counts as inactive or inconclusive.

SMILES	DT40 TDP1 CPT	TDP1 cell noCPT	IL1B secr inh	TDP1 inh	HepG2 tox	TGFb SMAD3 inh
CCCCC1=CC2=C(c3ccco3)C(=O)C(C)(OC(=O)c3cccs3)C(=O)C2=CO1 (configuration not stated)	/	/	/	.	/	/
CC(C)CCNC(=O)c1cccc(C(=O)NCCC(C)C)c1	?	?	.	.	.	.
Clc1cccc(N2CCN(c3nc4ccccc4n4cnnc34)CC2)c1	?	?	/	.	.	.
COc1ccc(NC(=O)CN2CCN(CC(=O)Nc3ccccc3Cl)CC2)cc1	?	?	.	.	.	.
COc1cc(/C=C(/C#N)C(=O)NCCc2c[nH]c3ccccc23)ccc1OCc1ccccc1F	11.6µM	?	.	.	.	.
CCOc1ccc(C(CC(=O)O)NC(=O)COc2ccc3ccccc3c2)cc1OC (configuration not stated)	.	.	.	/	.	.
CCc1ccc(NCc2cc3cc4c(cc3n(CC(=O)Nc3ccc(Cl)cc3)c2=O)OCO4)cc1	/	/	/	.	.	.
COc1ccc(-c2c([C@H]3[C@H]4C=CC[C@@H](C)[C@@H]4C(=O)N3Cc3ccccc3)ccc3ccccc23)cc1	10µM	10µM	.	.	.	?
O=C(NCC1COCCO1)c1cc(COc2ccc(F)cc2F)on1 (configuration not stated)	.	.	.	.	.	.
CCCCn1c(N)c(N(Cc2ccccc2OC)C(=O)c2ccc(N3CCCC3=O)cc2)c(=O)[nH]c1=O	.	.	.	/	.	.
O=C1CNC(c2ccccc2)C(c2ccccc2)N1 (configuration not stated)	.	.	.	/	.	.
CCc1ccc2c(c1)/C(=C/C(=O)c1cccs1)C(=O)N2	3.3µM	5.2µM	-106	.	11µM	?
Oc1ccc(O)cc1	21µM	?	/	.	/	/
Cc1oc(-c2ccccc2F)nc1CS(=O)CC(=O)NC(C)C (configuration not stated)	.	.	/	.	.	.
C/C(=N\NC(=O)c1cc2ccccc2cc1O)c1ccc(C)o1	18.4µM	14.6µM	.	.	.	?
O=C(CN1CCN(S(=O)(=O)c2ccccc2)CC1)Nc1cccc(C(F)(F)F)c1	16µM	?	.	.	.	.
Cc1cccc(NC(=O)CSC2=Nc3ccccc3C3=NC(CC(=O)NCc4cccs4)C(=O)N23)c1 (configuration not stated)	?	?	/	.	.	.
O=C(NCc1ccc(F)cc1Cl)c1cc(=O)[nH]c2ccc(S(=O)(=O)N3CCCCC3)cc12	.	.	/	.	.	.
CCc1ccc(N2CC(C(=O)OCC(=O)NC3CC3)CC2=O)cc1 (configuration not stated)	.	.	.	.	.	.
O=C(OCc1ccc(F)cc1)c1cc(S(=O)(=O)N2CCCCC2)ccc1N1CCOCC1	29µM	12µM	.	.	.	.
COc1ccc(/C=C/c2nc(N)nc(-c3ccccc3O)n2)cc1OC	?	?	?	.	.	?
CCNC(=S)NNC(=O)c1cc(-c2cc(C)ccc2C)nc2ccccc12	15µM	15µM	.	.	.	.
CO[C@H]1C[C@@H]2CC[C@@H](C)[C@@](O)(O2)C(=O)C(=O)N2CCCC[C@H]2C(=O)O[C@H]([C@H](C)C[C@@H]2CC[C@@H](O)[C@H](OC)C2)CC(=O)[C@H](C)/C=C(\C)[C@@H](O)[C@@H](OC)C(=O)[C@H](C)C[C@H](C)/C=C/C=C/C=C/1C	4.5µM	?	/	/	.	?
O=C(NCCc1ccccc1C(F)(F)F)c1cc(COc2ccccc2)on1	16µM	16µM	.	/	.	.
CC1(C(=O)NS(=O)(=O)C2CC2)CCN(C(=O)c2ccc(F)cc2Cl)C1 (configuration not stated)	.	.	.	/	.	.
SMILES	DT40 TDP1 CPT	TDP1 cell noCPT	IL1B secr inh	TDP1 inh	HepG2 tox	TGFb SMAD3 inh
C/C(CC(C)(C)C1CCCCC1)=N\NC(N)=S	4.1µM	3.3µM	-102	.	11µM	6.3µM
CCOC(=O)Cc1csc(NC(=O)c2c(O)c3ccccc3n(CC(C)C)c2=O)n1	.	.	.	.	.	.
CCC(CC)c1nn2c(=O)cc(COc3ccc(NC(=O)c4cccc(Cl)c4)cc3)nc2s1	.	.	/	.	.	.
COc1cc([N+](=O)[O-])cc(/C=N/NC(=O)c2cc(C)nc3ccccc23)c1O	?	?	.	.	.	.
CO[C@H]1[C@H](O[C@H]2O[C@@H](C)[C@@H](O[C@@H]3C[C@](C)(O)[C@H](OC(=O)CC(C)C)[C@H](C)O3)[C@@H](N(C)C)[C@@H]2O)[C@@H](CC=O)C[C@@H](C)[C@@H](O)/C=C\C=C/C[C@@H](C)OC(=O)C[C@H]1OC(C)=O	/	/	/	.	/	/
COc1cc(OC)cc(-c2nnc(NC(=O)CCS(=O)(=O)c3ccccc3)o2)c1	?	16µM	-72	/	.	.
CC(=O)O[C@@]1(C(C)=O)CCC2C3C=C(Cl)C4=CC(=O)C5CC5[C@@]4(C)C3CC[C@]21C (some centres not stated)	21µM	21µM	/	.	/	/
Cc1ccc(/C=N/NC(=O)c2cc(-c3ccccc3)nc3ccccc23)o1	18.4µM	9.2µM	.	.	.	.
O=C(COC(=O)CNC(=O)c1ccc(Cl)cc1Cl)NC1CCCCC1	.	.	.	.	.	.
COc1cccc(NC(=S)N(CCCN2CCOCC2)Cc2cn(C)c3ccccc23)c1	9.2µM	15µM	.	.	.	.
CC(C)Cn1c(N)c(C(=O)COC(=O)C2Cc3ccccc3CN2S(C)(=O)=O)c(=O)n(C)c1=O (configuration not stated)	6.5µM	5.2µM	.	28µM	.	?
CCn1c(C(=O)Nc2c(C)cccc2C)cc2sc(Cl)cc21	.	?	/	.	.	.
O=C(CNC(=O)c1ccc([N+](=O)[O-])cc1)OC(C(=O)Nc1cc(C(F)(F)F)ccc1Cl)c1ccccc1 (configuration not stated)	/	/	/	.	/	/
O=C(CCc1nnc2n(Cc3ccccc3Cl)c(=O)c3ccccc3n12)Nc1ccc(F)cc1	5.8µM	5.17µM	/	.	.	.
COc1ccc(Cl)cc1-c1nc(-c2ccc(NC(=O)c3cccs3)cc2)no1	?	21µM	.	.	.	.
O=C(Cn1nnc(-c2ccccc2)c1COc1ccc2ccccc2c1)NCC1CC1	18.4µM	?	.	/	.	?
Cc1ccc(Nc2ncc(C(=O)Nc3ccc(F)cc3F)c3ccccc23)cc1Cl	16µM	?	/	.	.	?
CCOC(=O)N1CCN(C(=O)CSCC(=O)Nc2nc(-c3ccc(C)cc3)cs2)CC1	16µM	12µM	.	.	.	.
N#CC1(c2ccc(NC(=O)c3ccccc3F)cc2)CCCC1	?	?	-69	.	.	?
COc1ccc(-n2nnnc2-c2cccnc2)cc1	.	.	.	.	.	.
N#Cc1ccc(S(=O)(=O)N2CCCCC2c2cc(C(=O)Nc3cccc4c3CCCC4)no2)cc1 (configuration not stated)	?	?	.	/	.	.
CCCNC(=O)C1(C)CCCN(Cc2ccccc2-c2ccccc2)C1 (configuration not stated)	?	?	.	/	.	.
CCOC(=O)c1c(-c2ccccc2)csc1NC(=O)CSc1nc(N)cc(N)n1	?	8.2µM	.	.	.	?
CCCCNC(=O)Cn1nnc(-c2ccccc2)c1COc1ccc(C(C)=O)cc1	.	?	.	/	.	.
O=C1c2ccccc2C(O)N1CCN1CCOCC1 (configuration not stated)	.	.	.	.	.	.

High-throughput results deposited in PubChem BioAssay by National Center for Advancing Translational Sciences (NCATS).
